Data published in the supplement of paper PMC7366291.
Where a name gives a salt, the structure may show the parent alone. ± gives the standard deviation or the standard deviation of the averaged measurements.

Tests used:
Details in all cases: 25 µM; exposure: 24-48 hpf
[1] = system: Danio rerio Tg(wt1b:EGFP) embryo, pronephros; experiment: glomerular separation, fold change vs DMSO control; higher = glomeruli further apart (abnormal)
In short: (§1)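 Dechorionated Tg(wt1b:EGFP) zebrafish embryos were kept from 24 to 48 hpf at 28.5°C in HEPES-buffered E3 containing 0.003% PTU, 0.5% DMSO and 25 μM compound. The pronephroi were then imaged from the dorsal side in agarose-filled 96-well plates at 470 nm with 10 z-slices, and 16 reference points were placed by hand on maximum projections in Fiji so that a macro could calculate distances and angles. Values lying more than 2 SD from the mean of a feature were discarded. Every feature is given as a fold change against the mean of DMSO-treated embryos from the same day.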

[2] = system: Danio rerio Tg(wt1b:EGFP) embryo, pronephros; experiment: glomerular width (mean of left and right), fold change vs DMSO control; higher = wider glomerulus
In short: as §1

[3] = system: Danio rerio Tg(wt1b:EGFP) embryo, pronephros; experiment: fraction of imaged embryos annotated as normal kidney; higher = less nephrotoxic; extreme values may be limits of the assay
In short: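 Dechorionated Tg(wt1b:EGFP) zebrafish embryos were incubated with 25 μM compound in 0.5% DMSO, 5 mM HEPES-buffered E3 and 0.003% PTU from 24 to 48 hpf at 28.5°C. Pronephroi were then imaged by widefield fluorescence, and the fraction of embryos per treatment assigned by hand to the normal-kidney category is given.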

[4] = system: Danio rerio Tg(wt1b:EGFP) embryo, pronephros; experiment: pronephric angle neck segment to proximal convoluted tubule (mean of left and right), fold change vs DMSO control; higher = larger pronephric angle
In short: as §1

Structure (SMILES)	glomerular separation [1]	glomerular width [2]	fraction of imaged embryos annotated as normal kidney [3]	pronephric angle neck segment [4]
NCCCCCC(=O)O [Aminocaproic acid]	0.833 ± 0.35	0.961 ± 0.022	1	1.02 ± 0.055
CN(C)CCCO[C@@H]1[C@H]2OC(C)(C)O[C@H]2O[C@@H]1[C@H](O)CO [Amiprilose hydrochloride]	1.12 ± 0.66	1.08 ± 0.071	0.667	1 ± 0.02
CC[N+](C)(C)Cc1ccccc1Br [Bretylium tosylate]	0.631 ± 0.23	0.9664 ± 0.0094	1	0.982 ± 0.028
CC(CN(C)C)CN1c2ccccc2Sc2ccccc21 (configuration not stated) [Trimeprazine tartrate]	0.739 ± 0.27	0.9878 ± 0.0068	0.833	1.01 ± 0.0053
CCOC(=O)NNc1nncc2ccccc12 [Todralazine hydrochloride]	0.937 ± 0.25	0.993 ± 0.06	0.917	0.963 ± 0.031
CC(C)(C)NC[C@H](O)c1ccc(O)c(CO)c1 [Levalbuterol hydrochloride]	0.811 ± 0.27	1.07 ± 0.031	0.917	0.998 ± 0.031
C[N+](C)(CCOc1ccccc1)Cc1ccccc1.O=C([O-])c1cc2ccccc2cc1O [Bephenium hydroxynaphthoate]	2.05 ± 0.8	0.9959 ± 0.0015	0.583	1.17 ± 0.053
CCN(CCCc1ccccc1)CCCc1ccccc1 [Alverine citrate salt]	0.843 ± 0.21	1.02 ± 0.044	0.75	0.942 ± 0.035
CN[C@@H]1[C@H](O)[C@H](NC)[C@H]2O[C@@]3(O)C(=O)C[C@@H](C)O[C@H]3O[C@@H]2[C@H]1O [Spectinomycin dihydrochloride]	0.786 ± 0.48	1.07 ± 0.021	0.909	0.9719 ± 0.0052
OCCN1C[C@H](O)[C@@H](O)[C@H](O)[C@H]1CO [Miglitol]	1.12 ± 0.48	0.995 ± 0.011	0.909	0.982 ± 0.0086
CC(C)NCC(O)c1ccc(O)c(O)c1 (single isomer, unassigned; (-)) [(-)-Isoproterenol hydrochloride]	0.881 ± 0.24	1.033 ± 0.0021	0.833	1.02 ± 0.021
N=C(N)NC(=N)NCCc1ccccc1 [Phenformin hydrochloride]	0.95 ± 0.25	0.978 ± 0.021	0.917	0.956 ± 0.029
Clc1ccc(CO/N=C(\Cn2ccnc2)c2ccc(Cl)cc2Cl)c(Cl)c1 [Oxiconazole Nitrate]	3.51 ± 1.1	0.623 ± 0.014	0	1.26 ± 0.03
C[n+]1ccccc1/C=N/O [Pralidoxime chloride]	0.691 ± 0.38	0.9582 ± 0.0035	0.833	1.039 ± 0.01
C/C(=C(\CCOP(=O)(O)O)SC(=O)c1ccccc1)N(C=O)Cc1cnc(C)nc1N [Benfotiamine]	1.54 ± 0.89	0.995 ± 0.021	0.75	0.949 ± 0.013
Clc1ccc(C(Cn2ccnc2)OCc2csc3c(Cl)cccc23)c(Cl)c1 (configuration not stated) [Sertaconazole nitrate]	3.82 ± 1.8	0.727 ± 0.039	0	1.56 ± 0.052
Cc1[nH]cnc1CN1CCc2c(c3ccccc3n2C)C1=O [Alosetron hydrochloride]	0.809 ± 0.28	1.027 ± 0.0085	0.917	0.977 ± 0.015
Nc1ncn(C2OC(CO)C(O)C2O)c(=O)n1 (configuration not stated) [Azacytidine-5]	0.981 ± 0.4	0.979 ± 0.017	1	1.02 ± 0.031
Fc1ccc([C@@H]2CCNC[C@H]2COc2ccc3c(c2)OCO3)cc1 [Paroxetine Hydrochloride]	0.594 ± 0.17	1.03 ± 0.042	1	0.9885 ± 0.0011
COC1=CC(=O)C[C@@H](C)[C@]12Oc1c(Cl)c(OC)cc(OC)c1C2=O [Griseofulvin]	0.952 ± 0.29	1 ± 0.023	0.917	0.947 ± 0.01

Structure (SMILES)	glomerular separation [1]	glomerular width [2]	fraction of imaged embryos annotated as normal kidney [3]	pronephric angle neck segment [4]
Clc1ccc(C(c2ccccc2Cl)C(Cl)Cl)cc1 (configuration not stated) [Mitotane]	0.566 ± 0.18	0.969 ± 0.038	0.909	1.05 ± 0.049
C=C1c2c(Cl)ccc(O)c2C(=O)C2=C(O)[C@]3(O)C(=O)C(C(N)=O)=C(O)[C@@H](N(C)C)[C@@H]3[C@@H](O)[C@H]12.O=C(O)c1cc(S(=O)(=O)O)ccc1O [Meclocycline sulfosalicylate]	1.02 ± 0.24	1.09 ± 0.091	0.917	0.9562 ± 0.0078
N[C@@H]1CONC1=O [D-cycloserine]	0.796 ± 0.24	0.976 ± 0.075	0.75	0.9921 ± 0.0046
Nc1ccc(S(=O)(=O)Nc2nccs2)cc1 [Sulfathiazole]	0.931 ± 0.36	0.936 ± 0.027	0.917	0.957 ± 0.019
COc1cc2nc(N3CCN(C(=O)C4COc5ccccc5O4)CC3)nc(N)c2cc1OC (configuration not stated) [Doxazosin mesylate]	0.958 ± 0.6	0.965 ± 0.026	1	1.007 ± 0.003
CS(=O)(=O)c1ccc([C@@H](O)[C@@H](CO)NC(=O)C(Cl)Cl)cc1 [Thiamphenicol]	0.938 ± 0.22	1.03 ± 0.024	1	0.978 ± 0.025
COc1cccc(OC)c1C(=O)N[C@@H]1C(=O)N2[C@@H]1SC(C)(C)[C@@H]2C(=O)O [Methicillin sodium]	1.21 ± 0.55	1.05 ± 0.057	0.5	1 ± 0.037
O=C(O)Cc1ccccc1Nc1c(Cl)cccc1Cl [Diclofenac sodium]	3.78 ± 1.9	0.492 ± 0.031	0	1.63 ± 0.018
CC(C)Nc1cccnc1N1CCN(C(=O)c2cc3cc(NS(C)(=O)=O)ccc3[nH]2)CC1 [Delavirdine]	0.975 ± 0.41	1.16 ± 0.017	0.667	0.921 ± 0.045
COc1cc(Cc2cnc(N)nc2N)cc(OC)c1OC [Trimethoprim]	1.48 ± 0.76	0.986 ± 0.013	0.727	1.05 ± 0.063
CN(N=O)C(=O)N[C@@H](C=O)[C@@H](O)[C@H](O)[C@H](O)CO [Streptozotocin]	0.671 ± 0.14	1.06 ± 0.047	1	1.01 ± 0.025
CC(COc1ccccc1)N(CCCl)Cc1ccccc1 (configuration not stated) [Phenoxybenzamine hydrochloride]	1.05 ± 0.59	0.834 ± 0.03	0.583	1.15 ± 0.036
CCCCNc1ccc(C(=O)OCCOCCOCCOCCOCCOCCOCCOCCOCCOC)cc1 [Benzonatate]	1.12 ± 0.54	0.897 ± 0.012	0.7	1.09 ± 0.039
Nc1c2ccccc2nc2ccccc12 [Aminacrine]	0.947 ± 0.57	1.01 ± 0.055	1	0.996 ± 0.028
CCCCOc1cc(C(=O)OCCN(CC)CC)ccc1N [Benoxinate hydrochloride]	0.798 ± 0.38	1.07 ± 0.018	0.833	0.9693 ± 0.0068
CC(C)Oc1ccc2c(=O)c(-c3ccccc3)coc2c1 [Ipriflavone]	0.901 ± 0.33	0.918 ± 0.049	0.833	1.06 ± 0.028
COc1ccc(Cl)cc1C(=O)NCCc1ccc(S(=O)(=O)NC(=O)NC2CCCCC2)cc1 [Glibenclamide]	0.804 ± 0.39	1.05 ± 0.023	0.818	0.999 ± 0.047
CCn1cc(C(=O)O)c(=O)c2cc(F)c(N3CCN(C)CC3)cc21 [Pefloxacine]	0.997 ± 0.31	1.01 ± 0.021	1	1.01 ± 0.018
Cc1cccc(Nc2ccccc2C(=O)O)c1C [Mefenamic acid]	5.08 ± 1.4	0.617 ± 0.064	0	1.63 ± 0.059
COc1c(N2CCNC(C)C2)c(F)cc2c(=O)c(C(=O)O)cn(C3CC3)c12 (configuration not stated) [Gatifloxacin]	0.71 ± 0.24	1.02 ± 0.054	0.917	1 ± 0.04

Structure (SMILES)	glomerular separation [1]	glomerular width [2]	fraction of imaged embryos annotated as normal kidney [3]	pronephric angle neck segment [4]
CN1C(C)(C)CCCC1(C)C [Pempidine tartrate]	0.75 ± 0.25	1 ± 0.032	0.833	1.02 ± 0.068
O=C1NCCN1CCN1CCC(c2cn(-c3ccc(F)cc3)c3ccc(Cl)cc23)CC1 [Sertindole]	1.45 ± 0.59	1.08 ± 0.022	0.833	0.949 ± 0.071
C[C@@H](c1ncncc1F)[C@](O)(Cn1cncn1)c1ccc(F)cc1F [Voriconazole]	0.875 ± 0.21	1.02 ± 0.015	0.5	1.01 ± 0.027
COC(=O)Nc1nc2cc(C(=O)c3ccc(F)cc3)ccc2[nH]1 [Flubendazol]	1.81 ± 0.69	0.934 ± 0.034	0.833	1.11 ± 0.15
O=C(O)c1ccccc1OP(=O)(O)O [Fosfosal]	0.789 ± 0.23	1.07 ± 0.022	0.833	0.9628 ± 0.0065
CCN1CCN(C(=O)N[C@@H](C(=O)N[C@@H]2C(=O)N3[C@@H]2SC(C)(C)[C@@H]3C(=O)O)c2ccccc2)C(=O)C1=O [Piperacillin sodium salt]	1.07 ± 0.47	0.991 ± 0.063	0.667	1.01 ± 0.046
COc1c(N2C[C@@H]3CCCN[C@@H]3C2)c(F)cc2c(=O)c(C(=O)O)cn(C3CC3)c12 [Moxifloxacin]	0.919 ± 0.39	0.971 ± 0.024	0.909	0.998 ± 0.029
COc1ccc(C(=O)NCc2ccc(OCCN(C)C)cc2)cc1OC [Itopride]	1.05 ± 0.44	0.962 ± 0.017	0.8	1.06 ± 0.055
C=C1C[C@H]2[C@@H]3C=C(C)C4=CC(=O)CC[C@]4(C)[C@H]3CC[C@]2(C)[C@@]1(OC(C)=O)C(C)=O [Melengestrol acetate]	0.846 ± 0.24	1.07 ± 0.039	0.917	1.02 ± 0.066
c1ccc2c(CC3=NCCN3)cccc2c1 [Naphazoline hydrochloride]	1.17 ± 0.54	1 ± 0.0079	1	1.006 ± 0.0059
NC(=O)c1ccc[n+]([C@@H]2O[C@H](COP(=O)([O-])OP(=O)(O)OC[C@H]3O[C@@H](n4cnc5c(N)ncnc54)[C@H](O)[C@@H]3O)[C@@H](O)[C@H]2O)c1 [Nadide]	0.955 ± 0.26	1.0386 ± 0.00057	0.75	0.9494 ± 0.0036
Cc1nc2n(c(=O)c1CCN1CCC(c3noc4cc(F)ccc34)CC1)CCCC2 [Risperidone]	0.741 ± 0.16	1.04 ± 0.043	1	0.974 ± 0.021
CC(=O)O[C@]1(C(C)=O)CC[C@H]2[C@@H]3C=C(Cl)C4=CC(=O)[C@@H]5C[C@@H]5[C@]4(C)[C@H]3CC[C@@]21C [Cyproterone acetate]	1.2 ± 0.46	0.931 ± 0.028	0.917	0.977 ± 0.017
C1N2CN3CN1CN(C2)C3 [Methenamine]	0.642 ± 0.2	0.975 ± 0.051	0.917	0.994 ± 0.029
NCCc1cc[nH]n1 [Betazole hydrochloride]	1.28 ± 0.54	0.9705 ± 0.0028	0.917	1.05 ± 0.012
O=C1[C@H]2CCCC[C@H]2C(=O)N1CCCCN1CCN(c2nsc3ccccc23)CC1 [Perospirone]	1.25 ± 0.36	0.9761 ± 0.0054	1	1.05 ± 0.017
CC(=O)c1ccc(S(=O)(=O)NC(=O)NC2CCCCC2)cc1 [Acetohexamide]	0.839 ± 0.25	1.05 ± 0.023	0.833	0.9767 ± 0.0092
NCc1ccccc1CC(=O)N[C@@H]1C(=O)N2C(C(=O)O)=C(CSc3nnnn3CC(=O)O)CS[C@H]12 [Ceforanide]	1.15 ± 0.8	0.949 ± 0.091	0.833	1.08 ± 0.038
